Bioassay records deposited in PubChem by ICCB-Longwood Screening Facility, Harvard Medical School.
Most compounds without a hit are left out; they make up all but 1.4% or so of the library.
PV pol inh – inhibitors of poliovirus RNA polymerase binding and polymerization; 0.66% of 150,000 active; poliovirus polymerase elongation, fluorescence polarization; active compounds read low; P03300; % elongation, % (compound at 16.7 µg/mL); in the data active means % elongation below about 90%
Target sequence (P03300 1749-2209 limits assumed): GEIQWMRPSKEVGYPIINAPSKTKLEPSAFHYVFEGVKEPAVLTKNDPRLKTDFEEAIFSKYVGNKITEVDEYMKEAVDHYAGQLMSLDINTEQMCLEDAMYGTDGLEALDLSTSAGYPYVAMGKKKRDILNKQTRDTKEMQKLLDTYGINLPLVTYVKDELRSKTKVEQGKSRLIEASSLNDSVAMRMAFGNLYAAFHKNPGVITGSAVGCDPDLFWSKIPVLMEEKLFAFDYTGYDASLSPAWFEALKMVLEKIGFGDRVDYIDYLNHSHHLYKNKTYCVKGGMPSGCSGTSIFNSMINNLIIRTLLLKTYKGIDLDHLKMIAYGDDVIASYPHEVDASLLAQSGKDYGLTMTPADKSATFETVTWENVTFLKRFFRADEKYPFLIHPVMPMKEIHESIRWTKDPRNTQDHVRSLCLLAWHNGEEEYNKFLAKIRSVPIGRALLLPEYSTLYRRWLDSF
MenB inh – inhibitors of Mycobacterium tuberculosis MenB enzyme; 0.43% of 100,000 active; P9WNP5; inhibition, % (concentration not given with the values); AID 540299; MenB enzyme assay, absorbance read-out; in the data active means inhibition above about 21%, passing the limit was not always enough
Mtb MbtI inh – MbtI salicylate synthase inhibition. P9WFX0. purified MbtI enzyme, fluorescence intensity read-out. inhibition, % (test concentration not listed). 0.89% of 100,000 active. AID 493033; in the data active means inhibition mostly above about 56%, no sharp cut-off; inactive means mostly below about 77%
A number is an active result; n = inactive; x = no result given.

SMILES	PV pol inh	MenB inh	Mtb MbtI inh
CC1(C)Cc2ccccc2C(CSc2nnc3c(n2)[nH]c2ccccc23)=N1	n	n	x
Cc1ccc2c(COC(=O)c3ccccc3NCc3ccco3)cc(=O)oc2c1C	n	n	n
O=C(O)C1CC(c2ccc(F)cc2)=NO1 (configuration not stated)	84.0	n	x
CC(C)c1ccc(NC(=O)C2CC(=O)N=C(N)S2)cc1 (configuration not stated)	n	n	x
O=C1Nc2ccccc2/C1=N\N1C(=O)C2C=CC=CC2C1=O (configuration not stated)	n	n	x
CC(C)c1nnc(NC(=O)C2CCN(C(=O)c3ccco3)CC2)s1	n	n	n
Cc1ccccc1N1CC(c2nnc(NC(=O)c3ccco3)s2)CC1=O (configuration not stated)	82	x	x
CC(=O)N1CCC(N(CCN2CCOCC2)C(=S)Nc2cccc(C(F)(F)F)c2)CC1	n	n	n
Cc1c(C(=O)O)sc2nc[nH]c(=O)c12	n	n	x
CC(C)S(=O)(=O)C1=NSC2=NC(=O)/C(=C\c3ccco3)C(=N)N21	79	n	n
CC1=C/C(=N\Nc2ccccc2Cl)CC1	n	n	72
CC(C)C(NC(=O)c1ccccc1)C(=O)O (configuration not stated)	n	n	n
CC(CN1CCCN(C)CC1)c1ccccc1 (configuration not stated)	n	n	n
CSc1nsc(SC)c1NC(=O)Nc1ccccn1	n	n	x
CC1=NN(c2ccccc2)C(=O)C1(C)N (configuration not stated)	n	n	n
Cc1ccc(S(=O)(=O)N2C(=O)CCC2C(=O)NCCOc2ccccc2C)cc1 (configuration not stated)	x	x	n
CC(=O)Nc1ccc(N2C(=O)CC(N3CCCCC3C)C2=O)cc1 (configuration not stated)	n	n	n
CC(=O)Nc1nc(NC(C)=O)n(-c2ccccc2)n1	n	n	n
CCOc1ccc2c(c1)c(=O)c(S(=O)(=O)c1ccc(Cl)cc1)cn2Cc1ccccc1C	n	x	x
O=C(COC(=O)c1cc2ccccc2oc1=O)Nc1ncccn1	88	n	n
CCOc1ccc(-n2c(=O)/c(=C\c3ccco3)s/c2=C(/C#N)C(=O)C(C)(C)C)cc1	n	n	n
O=c1oc2c3c(ccc2c2ccccc12)OCN(Cc1ccccc1)C3	n	n	n
O=C1C2C3c4ccccc4C(c4ccccc43)C2C(=O)N1Cc1ccco1 (configuration not stated)	n	23	n
CC(C)(C)C1(O)C=C(O)C(=O)N1c1cccnc1 (configuration not stated)	n	53	x
Cn1c(SCCS(=O)(=O)c2ccc(Cl)cc2Cl)nnc1-c1ccco1	n	n	n
SMILES	PV pol inh	MenB inh	Mtb MbtI inh
O=S(=O)(Cc1cccc(Cl)c1)c1nc(C(F)(F)F)cc(C(F)(F)F)n1	n	n	n
CC(=Nc1ccccc1)C1=C(O)CCCC1=O	n	n	n
CC1=CC(=O)C=C(C)C1=NS(=O)(=O)c1ccccc1	n	n	96
C=CCSc1ncc2c(=S)[nH]c(=S)[nH]c2n1	n	n	56
CN(C(=O)Nc1cn(C)c(=O)c2ccccc12)c1ccccc1	n	x	x
CCc1cccc(NC(=O)c2ccc(CN3C(=O)C(C)=C(c4ccc(OC)cc4)S3(=O)=O)cc2)c1	8.0	x	x
O=c1ccsn1Cc1ccccc1	n	n	93
CC(=O)Oc1ccc(-c2ccc(C(=O)O)cc2)cc1C	n	x	n
O=C1NC(=S)S/C1=C1\OC(=O)c2ccccc21	n	n	n
Cc1cc(C(=O)OCC(=O)C(C)(C)C)c2ccccc2n1	n	n	n
CCOC(=O)c1c(Nc2ccc(OC)c(Cl)c2)n[nH]c1C	n	n	88
CC(C)OC1(O)C(=O)c2ccccc2C(=O)C1(O)OC(C)C (configuration not stated)	9.0	n	x
CN(C)C(=O)N1c2ccccc2Sc2ccccc21	n	n	n
CC1CCCC(C)N1Cn1nc2sc3ccccc3n2c1=S (configuration not stated)	n	n	98
COc1cc2c(cc1OC)C(c1ccccc1)N(C(=O)C(C)(C)C)CC2 (configuration not stated)	n	n	n
O=C(O)c1nc(-c2ccccc2)cc(-c2ccccc2)n1	n	34.5	n
Cc1c(C(=O)NC(C)C)oc2ccc3c(c12)C(O)CC(C)(C)O3 (configuration not stated)	n	n	n
CCCNC(=O)c1cnc2c(-c3ccc(OCC)c(OCC)c3)c(C)nn2c1-c1ccccc1	n	x	x
CCCn1c(N)c(C(=O)CSc2ccc3c(c2)OCCO3)c(=O)[nH]c1=O	n	n	n
S=C(Nc1ccc(Cl)cc1)NN1CCOCC1	n	n	n
CC(=O)Nc1sc2c(c1-c1nsc(=O)o1)CCCC2	82	n	x
CC(Cc1ccccc1)NCc1ccco1 (configuration not stated)	n	n	n
O=C(c1ccncc1)N(c1ccccc1)c1ccccc1	n	x	n
COc1ccc(-n2c(=O)c3sc4ccccc4c3n(Cc3ccccc3)c2=O)cc1	n	x	x
O=C(COC(=O)c1ccccc1NCc1ccco1)c1ccc(Cl)cc1	n	n	n
SMILES	PV pol inh	MenB inh	Mtb MbtI inh
O=c1cc(NCCc2ccccc2)c2ccccc2o1	n	33	n
CCCCN(CC)CCCNC(=O)c1cc2c(-c3ccc(OC)c(OC)c3)nn(C)c2s1	80	x	x
COc1ccc(-c2nc(N)s[n+]2-c2ccccc2)cc1	n	x	98
COC1=CC(=O)C=C(OC)C1=O	n	n	n
Cn1c(=S)sc2c(=O)[nH]c(-c3ccc(Cl)cc3)nc21	x	x	n
NC(=S)N/N=C1/C(=O)c2cccc3cccc1c23	n	n	76
CN1CCN(C2=NC(=O)/C(=C\C=C/c3ccccc3)S2)CC1	n	n	n
N=C(N)SCCS(=O)(=O)c1ccccc1	n	n	n
CCN(CC)C(=O)c1oc2ccc(S(=O)(=O)N3CCCC3)cc2c1C	n	n	n
Nc1cc(-c2ccccc2)nn1CCO	n	n	n
CCCNC(=O)Cn1nc(-c2ccc(F)cc2)c2cnc3ccc(F)cc3c21	n	x	x
Cc1[nH]n(-c2nc3ccccc3[nH]2)c(=O)c1C1OC(=O)c2ccccc21 (configuration not stated)	62.0	n	99.6
CSc1ccccc1N1C(=O)C=CC1=O	n	n	100.8
Cc1cc(C)c2c(n1)SCC(=O)N2CC(=O)NCC1CCCO1 (configuration not stated)	n	n	n
O=c1[nH]c(-c2ccccc2O)nc2sc3c(c12)CCCC3	89	n	x
Cc1cccc(CCNC(=O)c2sc3nc4n(c(=O)c3c2C)CCCC4)c1	n	x	x
COc1ccc(/C=C2\SC(=O)NC2=S)cc1OC	n	n	64
COC(=O)C1CCN(C(c2ccc(OC)cc2)c2sc3ncnn3c2O)CC1 (configuration not stated)	n	n	n
CC(=O)N1CCN(c2nc(N)c3c(N)nc4c(c3c2C#N)CC(=O)N4C)CC1	18	n	n
COC(=O)COc1ccc(S(=O)(=O)Nc2ccc(C(F)(F)F)cc2)cc1	n	n	n
COc1ccc(C(=O)NCc2cn3ccc(C)cc3n2)cc1	n	x	x
N=C1/C(=C2\NC(c3ccc(Br)cc3)=CS2)CC(=O)N1C1CC1	n	n	91.1
COCCCn1c(=N)c(C(=O)NC2CCCCC2)cc2c(=O)n3ccccc3nc21	n	x	x
O=C(N/N=C/c1ccc(O)c(O)c1O)c1cccc(S(=O)(=O)Nc2ccccc2Cl)c1	n	n	55
N=C1SCCN1CC(=O)c1ccc(O)cc1	n	n	n
O=C(c1ccccn1)N1CCc2ccccc2C1	n	n	n
O=c1ccn(Cc2ccccc2)c(=O)[nH]1	x	x	n
COc1ccccc1CNC(=O)c1ccc2c(c1)nc(C)n2-c1cccc(C)c1	n	x	x
